The text below walks through data of PubChem BioAssay.

The structures appear in SMILES notation. For part of these data: Entries with a potency or affinity are not part of this list. Active and inactive are the calls of the source.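 Rule for the calls, unless noted: active = compound raising the membrane signal above positive-control mean plus 3 SD in both repeats, and a primary screen hit; inactive = the rest.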

As a reminder, the inhibition is the percentage by which the read-out fell short of the control.

Assay [1] has as its system TRPC4 beta (transient receptor potential cation channel C4), mouse. Briefly: activators of mouse TRPC4 channel, confirmation, cell-based, Fluo4 calcium, HEK293 TRPC4beta/mu-opioid, duplicates, 10 µM (AID 2426;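 active = fluorescence ratio normalized to control raised more than 50% in primary screen plus both repeat runs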). To be noted: Fluo4 calcium fluorescence, at 10 µM; hits give high values.
The test system of assay [2] is transient receptor potential cation channel C4 beta (TRPC4), mouse. Briefly: activators of mouse TRPC4 channel, confirmation, cell-based, second round, Fluo4, HEK293 TRPC4beta/mu-opioid, 1 µM (AID 2461;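 active = primary screen active and over 50% activation in each of two duplicate runs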). To be noted: Fluo4 calcium fluorescence, at 1 µM; hits give high values.
In assay [3] the test system is TRPC4 (transient receptor potential cation channel C4 beta), mouse. Briefly: positive allosteric modulators of mouse TRPC4, confirmation, cell-based, second round, Fluo-4, HEK293 TRPC4beta/mu-opioid, 1 µM (AID 2554;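 active = primary screen hit whose fluorescence ratio, in both repeats, exceeds the weak agonist control mean by 3 SD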). To be noted: DAMGO EC20, Fluo-4 calcium flux, at 1 µM; hits give high values.
Assay [4] concerns TRPC4 beta (transient receptor potential cation channel C4), mouse. Briefly: positive allosteric modulators of mouse TRPC4, confirmation, cell-based, Fluo-4, HEK293 TRPC4beta/mu-opioid (AID 2555;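 active = primary screen hit whose calcium fluorescence ratio, in both repeats, exceeds the weak agonist control mean by 3 SD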). The following applies: DAMGO EC20, Fluo-4 calcium flux, at 10 µM; hits give high values. (In general: A change in cytosolic calcium serves as a functional read-out for many receptors and channels.)

Assay [5] addresses Short transient receptor potential channel 4 (Mus musculus) (UniProt Q9QUQ5). Briefly: inhibitors of mouse TRPC4 channel, confirmation, cell-based, Fluo4, HEK293 TRPC4beta/mu-opioid (AID 2636;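 active = calcium signal cut by more than 3 SD below the full-agonist control yet still positive, in both repeats and the earlier primary screen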). To be noted: DAMGO, Fluo4 calcium flux, at 10 µM; hits give high values.
For assay [6] the target is unchanged. Briefly: inhibitors of mouse TRPC4 channel, confirmation, cell-based, second round, Fluo4, HEK293 TRPC4beta/mu-opioid, 1 µM (AID 2637;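 active = calcium signal ratio cut to more than 3 SD under the fully stimulated control mean yet still positive, in both repeats and the primary screen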;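 for inhibition: percent of integrated ratio relative to wells lacking test compound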). To be noted: Fluo4 calcium flux, DAMGO, at 1 µM; hits give high values.
The target is the same in assay [7]. Briefly: mouse TRPC4 channel activators, dose response, cell-based, HEK293 TRPC4/mu-opioid, Fluo-4 calcium (AID 434937;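 active = primary screen activator hit with a dose response curve and TRPC4 channel activation at any tested dose; inactive = no activation, no dose response, or not a primary hit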).
For assay [8] the target is unchanged. Briefly: TRPC4 positive allosteric modulators, dose response, cell-based, HEK293 TRPC4/mu-opioid, Fluo-4 calcium, EC20 DAMGO (AID 434941;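 active = earlier screen potentiator hit that boosts the TRPC4 ion channel at some dose, with a dose response; inactive = no potentiation, no dose response, or not a prior hit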;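 note: calcium entry triggered by an EC20 dose of DAMGO at the co-expressed mu-opioid receptor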).
For assay [9] the target is unchanged. Briefly: mouse TRPC4 channel inhibitors, dose response, cell-based, HEK293 TRPC4/mu-opioid, Fluo-4 calcium (AID 434942;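 active = primary screen inhibitor hit that blocks the TRPC4 channel at some tested dose, yielding a dose curve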).
For assay [10], the target named is Short transient receptor potential channel 6 (Mus musculus) (UniProt Q61143). Briefly: inhibition of mouse TRPC6 channel, confirmation, selectivity assay for TRPC4 inhibitor project, cell-based, HEK293, membrane potential dye, duplicate (AID 434948;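 active = active in primary screen and both duplicates, each dropping signal beyond three positive-control SD with fluorescence still positive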). To be noted: HEK293 TRPC6, membrane potential dye fluorescence, at 10 µM, stimulated with maximal-effect acetylcholine; hits give high values.

Assay [11] has the same target. Briefly: activation of mouse TRPC6 channel, confirmation, selectivity assay for TRPC4 activator project, cell-based, HEK293, membrane potential dye, duplicate (AID 434950;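 active = membrane potential signal rise above negative control mean plus 3 SD in both duplicates, also active in the earlier TRPC4 screen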). To be noted: HEK293 TRPC6, membrane potential fluorescence, at 10 µM; hits give high values.
Assay [12] shares this target. Briefly: TRPC6 potentiation by TRPC4 potentiator hits, confirmation, selectivity assay for TRPC4 potentiator project, HEK293 cells, membrane potential dye, duplicate (AID 434952). To be noted: HEK293 TRPC6, membrane potential dye fluorescence, at 10 µM, maximal acetylcholine added after compound; hits give high values.
Assay [13] concerns the target Short transient receptor potential channel 4 (Mus musculus) (UniProt Q9QUQ5). Briefly: calcium flux activators in TRPC4/5HT1a cells, counter-screen for TRPC4 activator project, cell-based, second counter screen, HEK293 TRPC4/5HT1a, Fluo-4 (AID 434977;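 active = calcium signal rise above buffer-control mean plus 5 SD in both duplicates, and also a hit in the primary screen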). The following applies: Fluo-4 calcium flux, at 10 µM; hits give high values.
A short description of assay [14]: calcium flux inhibitors in TRPC4/5HT1a cells, confirmation, counter-screen for TRPC4 inhibitor project, cell-based, second counter screen, HEK293 TRPC4/5HT1a, Fluo-4 (AID 434978;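 active = primary screen active whose calcium signal fell more than 3 SD beyond the full-serotonin control mean in both duplicate plates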;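 note: serotonin given first at submaximal then at maximal dose after compound preincubation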). To be noted: Fluo-4 calcium flux, at 10 µM, serotonin added to trigger calcium flux; hits give high values.
In assay [15] the test system is TRPC4 (mouse), co-expressed with 5HT1a in HEK293. Briefly: calcium flux potentiators in TRPC4/5HT1a cells, confirmation, counter-screen for TRPC4 potentiator project, cell-based, second counter screen, HEK293 TRPC4/5HT1a, Fluo-4 (AID 434979;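 active = signal rise over 3 SD above mean of control wells given weak agonist, in both repeats and first screen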). The following applies: Fluo-4 calcium flux, at 10 µM, serotonin added at its EC20 dose; hits give high values.
A short description of assay [16]: calcium flux activation in mu-opioid HEK293 cells, confirmation, counter-screen for TRPC4 activator project, cell-based, HEK293 mu-opioid receptor line (AID 449723;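 active = hit in primary screen, with calcium signal over 5 SD above buffer well mean in both duplicates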;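 note: counter screen cells carry the mu-opioid receptor alone and lack TRPC4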). To be noted: Fluo-4 calcium fluorescence, at 10 µM; hits give high values.
The nature of assay [17]: calcium flux enhancement in mu-opioid HEK293 cells, confirmation, counter-screen for TRPC4 allosteric potentiator project, cell-based, HEK293 mu-opioid receptor line (AID 449724;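 active = calcium signal rise more than 3 SD above the low-dose agonist control mean, in both duplicate plates and the primary screen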;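 note: HEK293 cells carrying mu-opioid receptor only with no TRPC4 channel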). The following applies: Fluo-4 calcium flux, at 10 µM, compound added before EC20 DAMGO stimulus; hits give high values.

Chain of Short transient receptor potential channel 4 (Mus musculus) (Q9QUQ5 whole entry, looked up): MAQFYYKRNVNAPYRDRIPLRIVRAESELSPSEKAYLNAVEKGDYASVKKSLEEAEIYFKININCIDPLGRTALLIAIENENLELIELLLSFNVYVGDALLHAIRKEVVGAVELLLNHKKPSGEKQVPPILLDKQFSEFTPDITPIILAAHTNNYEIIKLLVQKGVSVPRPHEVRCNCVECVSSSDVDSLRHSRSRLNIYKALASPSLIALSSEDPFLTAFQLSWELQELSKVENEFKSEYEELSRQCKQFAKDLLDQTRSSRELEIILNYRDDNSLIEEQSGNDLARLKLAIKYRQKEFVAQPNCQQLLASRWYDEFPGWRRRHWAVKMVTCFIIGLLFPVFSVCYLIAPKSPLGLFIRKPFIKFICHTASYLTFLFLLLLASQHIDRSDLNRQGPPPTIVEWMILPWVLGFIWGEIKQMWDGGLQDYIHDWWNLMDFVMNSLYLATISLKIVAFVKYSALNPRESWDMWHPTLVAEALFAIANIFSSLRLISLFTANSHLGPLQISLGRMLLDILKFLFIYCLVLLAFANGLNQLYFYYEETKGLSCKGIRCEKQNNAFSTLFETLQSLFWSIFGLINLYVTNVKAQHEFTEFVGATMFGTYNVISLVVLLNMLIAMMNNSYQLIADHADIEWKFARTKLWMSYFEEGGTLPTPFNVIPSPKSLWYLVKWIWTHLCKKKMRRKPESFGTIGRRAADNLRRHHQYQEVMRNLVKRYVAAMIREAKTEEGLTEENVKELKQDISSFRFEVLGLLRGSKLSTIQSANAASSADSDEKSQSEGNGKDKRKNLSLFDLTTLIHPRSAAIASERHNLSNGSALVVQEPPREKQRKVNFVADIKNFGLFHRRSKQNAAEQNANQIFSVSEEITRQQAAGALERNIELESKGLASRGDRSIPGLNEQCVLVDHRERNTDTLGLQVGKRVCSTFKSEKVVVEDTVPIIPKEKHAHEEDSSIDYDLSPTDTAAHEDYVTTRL
Chain of Short transient receptor potential channel 6 (Mus musculus) (Q61143 whole entry, looked up): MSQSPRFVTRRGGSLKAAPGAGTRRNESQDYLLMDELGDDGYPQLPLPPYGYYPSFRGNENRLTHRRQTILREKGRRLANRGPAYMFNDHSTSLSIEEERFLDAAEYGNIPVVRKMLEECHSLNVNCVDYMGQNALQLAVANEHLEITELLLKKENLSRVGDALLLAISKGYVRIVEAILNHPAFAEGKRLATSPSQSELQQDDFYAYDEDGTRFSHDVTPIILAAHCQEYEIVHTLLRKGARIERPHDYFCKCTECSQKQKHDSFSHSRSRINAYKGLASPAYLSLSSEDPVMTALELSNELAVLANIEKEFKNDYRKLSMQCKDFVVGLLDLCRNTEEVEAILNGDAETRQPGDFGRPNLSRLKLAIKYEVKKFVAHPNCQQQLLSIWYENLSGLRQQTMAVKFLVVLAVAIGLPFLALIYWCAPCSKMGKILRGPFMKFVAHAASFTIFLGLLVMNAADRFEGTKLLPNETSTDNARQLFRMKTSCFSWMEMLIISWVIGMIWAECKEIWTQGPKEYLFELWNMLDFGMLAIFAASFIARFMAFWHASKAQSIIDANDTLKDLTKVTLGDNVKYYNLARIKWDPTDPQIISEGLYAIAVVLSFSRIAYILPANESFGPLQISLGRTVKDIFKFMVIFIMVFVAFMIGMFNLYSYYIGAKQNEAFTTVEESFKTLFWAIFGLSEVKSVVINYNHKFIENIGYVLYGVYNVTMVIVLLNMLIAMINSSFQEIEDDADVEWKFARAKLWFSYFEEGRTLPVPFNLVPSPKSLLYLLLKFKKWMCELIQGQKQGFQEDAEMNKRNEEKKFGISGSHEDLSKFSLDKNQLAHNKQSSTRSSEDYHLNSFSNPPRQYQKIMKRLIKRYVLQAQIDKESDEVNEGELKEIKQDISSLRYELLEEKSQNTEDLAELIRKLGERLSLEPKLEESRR

In the case of `Cn1c(SCCOc2ccccc2F)nc2ccccc2c1=O`, the outcome in assay [1], in assay [2], in assay [3], in assay [5], in assay [6] and in assay [7] was inactive. The result in assay [8], in assay [9], in [10], in assay [11], in [12] and in assay [13] was inactive. Moreover, the result in assay [14], in [15], in assay [16] and in assay [17] was inactive. Moreover, the potentiation in assay [4] is 10% (active).

Consider `COC(=O)C1=C(C)NC2=C(C(=O)c3ccccc32)C1c1ccc(-c2ccc(C(=O)O)cc2)o1` (stereo not given), for which the outcome in assay [1], in assay [2], in assay [3], in assay [4], in assay [5] and in assay [6] was inactive. In addition, the result in assay [7], in [8], in assay [9], in assay [10], in [11] and in [12] was inactive. Also, the result in [13], in assay [14], in assay [15] and in assay [16] was inactive. In [17], the activation was 1780% (active).

In the case of `Cc1cc(C)c(C)c(OCCCOc2cccc3cccnc23)c1`, the outcome in assay [1], in assay [2], in assay [3], in assay [4], in assay [5] and in assay [6] was inactive. The outcome in assay [7], in [8], in [9], in [10], in assay [11] and in assay [12] was inactive. The result in assay [13], in assay [14], in assay [16] and in assay [17] was inactive. For the same compound, in [15], the potentiation was 19% (active).

`CN(C)CCOc1ccc2ccccc2c1`: the result in assay [1], in assay [2], in assay [5], in assay [6], in assay [7] and in [8] was inactive. Moreover, the outcome in [9], in [10], in assay [11], in assay [12], in assay [13] and in assay [14] was inactive. For the same compound, the outcome in assay [16] and in assay [17] was inactive. In addition, the figures for the potentiation in assay [3], in assay [4] and in [15] were 8% (active), 14% (active) and 19.8% (active), respectively.

Regarding `CCOC(=O)C1=C(CNCCc2ccc(Cl)cc2)NC(=O)NC1c1cccc([N+](=O)[O-])c1` (stereo not given), the outcome in assay [1], in assay [2], in assay [3], in [4], in [5] and in [6] was inactive. Moreover, the result in assay [7], in [8], in assay [9], in assay [10], in assay [11] and in [12] was inactive. Moreover, the outcome in [13], in assay [14], in assay [15], in [16] and in assay [17] was inactive.

As to `CC1=CC(=O)C(C(C)C)=C/C1=N/OS(=O)(=O)c1ccccc1`, the outcome in [1], in [2], in assay [3], in assay [5], in assay [6] and in assay [7] was inactive. For the same compound, the result in assay [8], in [9], in assay [10], in assay [11], in assay [12] and in [13] was inactive. In addition, the result in [14], in assay [16] and in assay [17] was inactive. Besides, the values for the potentiation in assay [4] and in [15] were 23% (active) and 64.1% (active), respectively.

With `CN1CCN(Cc2nc3ccccc3n2C)CC1CCO` (stereo not given), the outcome in [1], in assay [2], in [3], in assay [4], in assay [5] and in assay [6] was inactive. Also, the outcome in assay [7], in assay [8], in [9], in assay [10], in assay [11] and in assay [12] was inactive. For the same compound, the result in assay [13], in assay [14], in [16] and in [17] was inactive. The potentiation in assay [15] was 9.01% (active).

In the case of `CN(C(=O)COC(=O)c1sc2ccccc2c1Cl)C1CCCCC1`, the result in assay [1], in [2], in [3], in assay [5], in [6] and in assay [7] was inactive. The result in [8], in [9], in [10], in [11], in assay [12] and in assay [13] was inactive. Besides, the result in [14], in assay [16] and in [17] was inactive. Besides, the figures for the potentiation in [4] and in assay [15] were 36% (active) and 64.8% (active), respectively.

In the case of `C=CCNC(=S)N/N=C/c1ccc(C(C)(C)C)cc1`, the result in assay [1], in assay [2], in assay [3], in [4], in assay [7] and in assay [8] was inactive. Besides, the outcome in assay [9], in assay [10], in [11], in assay [12], in [13] and in assay [14] was inactive. The result in [15], in [16] and in assay [17] was inactive. Further, the inhibition in assay [5] is 79% (active); in assay [6] it was 41% (active).

For `Clc1ccc(N=C2SCC3CCCCN23)cc1` (stereo not given), the result in [1], in [2], in [3], in assay [5], in [6] and in [7] was inactive. The result in assay [8], in assay [9], in [10], in assay [11], in [12] and in assay [13] was inactive. Also, the outcome in assay [14], in [16] and in assay [17] was inactive. Also, the results for the potentiation in assay [4] and in assay [15] were 10% (active) and 35.2% (active), respectively.

For `CC1CC(C)CN(CCCNC(=O)c2ccc(N3CCCC3=O)cc2)C1` (stereo not given), the outcome in [1], in [2], in assay [3], in [4], in assay [5] and in assay [6] was inactive. Also, the result in assay [7], in assay [8], in assay [9], in assay [10], in assay [11] and in assay [12] was inactive. Also, the outcome in [13], in [14], in assay [16] and in assay [17] was inactive. Also, the potentiation in assay [15] was 27.3% (active).

Consider `OCCNc1nc(Nc2ccccc2)nc2ccccc12`, for which the result in assay [1], in [2], in assay [3], in assay [4], in [5] and in [6] was inactive. For the same compound, the result in assay [7], in assay [8], in assay [9], in [10], in assay [11] and in assay [12] was inactive. The result in assay [13], in assay [14], in assay [15], in assay [16] and in [17] was inactive.

Regarding `CCOc1ccc(Nc2nc(Cc3nnc(SCC(=O)c4ccc(C)cc4)o3)cs2)cc1`, the outcome in [1], in assay [2], in [3], in assay [4], in assay [5] and in assay [6] was inactive. In addition, the outcome in [7], in assay [8], in assay [9], in [10], in assay [11] and in assay [12] was inactive. Moreover, the result in [13], in assay [14], in assay [16] and in assay [17] was inactive. In addition, the potentiation in assay [15] is 8.2% (active).

With `O=C(O)CCC(=O)N1CCN(c2nc3ccccc3s2)CC1`, the outcome in assay [1], in assay [2], in [3], in assay [5], in [6] and in [7] was inactive. The result in assay [8], in assay [9], in assay [10], in assay [11], in [12] and in assay [13] was inactive. Moreover, the result in assay [14], in assay [16] and in assay [17] was inactive. Besides, the potentiation is 11% (active) in assay [4] and 21.2% (active) in assay [15].

`Cc1ccc(/C=N/NC(=O)CSc2nc3ccccc3n2Cc2ccccc2)o1`: the outcome in [1], in assay [2], in assay [3], in assay [4], in [5] and in assay [6] was inactive. Further, the outcome in assay [7], in assay [8], in assay [9], in assay [10], in assay [11] and in [12] was inactive. Further, the result in [13], in assay [14], in assay [15], in assay [16] and in assay [17] was inactive.
